The panel holds about 83,000 compounds, 20% with a hit somewhere; the sample as a whole holds those more often.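 Interpretation: 100, growth as untreated; towards 0, rising growth inhibition; 0, no net growth; 0 to -100, cell death. Compounds scoring below 10 were considered active.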 Unmarked numbers belong to inactive results. Calls of active or inactive are those of the source.

The values that follow come from PubChem BioAssay (NCI).

This assay relates to MALME-3M melanoma. Nature of the assay: NCI-60 one-dose screen, 48 h (100 = growth as untreated, 0 = no growth, -100 = all killed). The note with it: 10 µM unless noted.
Take `Clc1nnc2c3ccccc3ccn12`: the growth was 135%.

`COc1ccc(-c2nn(C(=O)NCCN(C)C)cc2-c2ccncc2)cc1Cl`: the growth is 53.8%.

Consider `CCN1C(=O)N(CC)C2C1NN=c1s/c(=C\c3ccco3)c(=O)n12` (stereo unspecified), for which the growth was 55.8%.

`CC(C)N(C(=S)SSC(=S)N(C(C)C)C(C)C)C(C)C`: the growth was 101%.

Turning to `CC(C)=CC[C@@H]1CC2(CC=C(C)C)C(=O)C(OC3(C(=O)c4ccccc4)C(=O)C4(CC=C(C)C)C[C@@H](CC=C(C)C)C(C)(C)C(CC=C(C)C)(C4=O)C3=O)(C(=O)c3ccccc3)C(=O)C(CC=C(C)C)(C2=O)C1(C)C` (stereo partly specified), the growth was -28.8% (active).

For the molecule `CCCCCCCCCCCCCCCC1=NCCN1`, the growth is 103%.

`COc1cc([N+](=O)[O-])cc(OC)c1OC`: the growth is 97.8%.

For `NNC(=O)CSc1nc2scc(-c3ccccc3)c2c(=O)n1-c1ccccc1`, the growth is 155%.

Turning to `C=CCN(CC#N)CC=C`, the growth is 109%.

On to `CCOC(=O)Cn1c(-c2nonc2NC(=O)c2ccccc2F)nc2ccccc21`, for which the growth was 77.4%.

`CCCCCCCOc1cccc(/C=C2\N=C3SCCCN3C2=O)c1`: the growth was 139%.

`Cc1c2c(cc3c1[nH]c1ccccc13)C=NCC2`: the growth is 103%.

Regarding `COc1cc(OC)c(Cl)cc1N`, the growth was 134%.

For the molecule `CS(=O)(=O)c1ccc(C(=O)Nc2ccc(Cl)c(-c3ccccn3)c2)c(Cl)c1`, the growth is 42.4%.

Regarding `Cc1cc([N+](=O)[O-])c(C)cc1N`, the growth is 104%.

As for `COc1cnc2c(c1)C(=O)c1c-2n(CCCN2CCNCC2)c(=O)c2cc(Cl)ccc12`, the growth is -51.5% (active).
